Our source for the AC50 and activity, negative = inhibition values is PubChem BioAssay AID1851 (National Center for Advancing Translational Sciences (NCATS), 2009).

Values joined by “and” are separate entries in the source; they are usually repeats but may differ in a detail not shown here. Identical values can stand only once. Screen size: about 16,000 compounds; about 4,000 (25%) were called active. Another 26% or so got no clear call; they are omitted. The list is a sample of the results. Unmarked numbers belong to inactive results. The call rests on the fitted dose curve; in most records, active means well fitted curve in the direction sought with a large enough effect; inconclusive means small, poorly fitted or top-dose-only effect, or effect the other way; inactive means no such curve, though single readings can be large or run the other way.
On the % scale 0 is the no-effect control and ±100 the full control effect.

Sequence of Cytochrome P450 2C9 (Homo sapiens) (P11712 whole entry, looked up): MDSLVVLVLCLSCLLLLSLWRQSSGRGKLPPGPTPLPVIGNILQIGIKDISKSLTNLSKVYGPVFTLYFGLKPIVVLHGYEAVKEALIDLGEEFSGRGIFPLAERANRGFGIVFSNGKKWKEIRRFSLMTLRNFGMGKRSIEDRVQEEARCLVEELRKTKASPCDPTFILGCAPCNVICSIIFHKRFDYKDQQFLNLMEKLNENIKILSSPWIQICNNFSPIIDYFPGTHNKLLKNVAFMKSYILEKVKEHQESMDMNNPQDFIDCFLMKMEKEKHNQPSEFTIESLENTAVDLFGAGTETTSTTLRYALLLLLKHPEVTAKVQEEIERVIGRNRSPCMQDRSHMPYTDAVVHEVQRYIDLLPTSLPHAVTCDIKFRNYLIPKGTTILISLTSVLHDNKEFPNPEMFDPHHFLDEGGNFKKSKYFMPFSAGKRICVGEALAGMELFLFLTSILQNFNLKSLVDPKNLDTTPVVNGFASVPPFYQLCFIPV

This assay concerns the target Cytochrome P450 2C9 (Homo sapiens) (UniProt P11712). Nature of the assay: Cytochrome panel assay with activity outcomes. To be noted: recombinant CYP, pro-luciferin dealkylation, luminescence, p450-cyp2c9; series mostly up to 57.1 µM.
Broadly, the AC50 is the midpoint of the concentration-response curve, whichever way the signal moves. `COc1ccc2cc3cc(C(=O)NCCCN4CCOCC4)oc3nc2c1`: the AC50 entry is “inactive”.
As to `O=C(O)C1CC2(C1)CC(C(=O)O)C2` (centres undefined), the activity, negative = inhibition is -3% [at 11.4 µM].
Consider `C[C@@H]1NCC[C@H](CC(=O)O)[C@H]1CC(=O)O`, for which the activity, negative = inhibition is -13.5% [at 11.4 µM].
As for `Nc1ccccc1C#Cc1ccccc1`, the AC50 is 7.94 µM (active) and 14.1 µM (active).
`CC(=O)OC1COC(N2CCc3cc([N+](=O)[O-])ccc32)C(OC(C)=O)C1OC(C)=O` (centres undefined): the AC50 is 0.891 µM (active).
In the case of `CC1(CCC(=O)OC2CCCCC2)OCCO1`, the activity, negative = inhibition is -10.2% [at 11.4 µM].
In the case of `O=C(O)c1ccc(Sc2nnnn2-c2ccccc2)c([N+](=O)[O-])c1`, the AC50 entry was “inactive”.
In the case of `COc1ccc(/C=C2\SC(=O)N(CCNC(=O)C3CC(=O)N(c4ccccc4)C3)C2=O)cc1` (centres undefined), the AC50 was 7.94 µM (active).
On to `O=C(N/N=C1/C[C@@H](O)[C@@H](O)[C@@H]2[C@@H]3C(=O)N(Cc4ccccc4)C(=O)[C@H]3CC[C@H]12)OCc1ccccc1`, for which the activity, negative = inhibition is 4.61% [at 11.4 µM].
As to `CCOC(=O)c1sc(NC(C)=O)nc1-c1ccccc1`, the AC50 is 31.6 µM (active).
Same read-out and setting: with `Cc1ccc(/C=N/NC(=O)Cn2nccc2C)o1` the entry was “inactive”; with `O=c1c(-c2cccs2)nc2cnc(Oc3ccccc3)nc2n1C1CC1`, 3.16 µM (active).
As for `Fc1ccc(CSc2ncnc3sc4c(c23)CCCC4)cc1`, the AC50 is 11.2 µM (active).
The same measure, in the same setting: under `O=C(O)CCC(=O)Nc1ccc(C(=O)N2CCCCC2)cc1` stands “inactive”; under `CC1(C)CC(O)CC(C)(C)N1CC(O)COCCOc1ccc(Br)cc1` (centres undefined), “inactive”; under `CCC1(C)Nc2ccccc2C(=O)N1O` (centres undefined), “inactive”.
The same measure, in the same setting: with `CCOC(=O)c1cnn(-c2cc(Oc3ccccc3)ncn2)c1N` the entry was “inactive”; with `O=C(Nc1nnc(SCc2ccc(Cl)cc2)s1)c1ccco1`, 0.562 µM (active); with `N#Cc1nc(COc2ccccc2Cl)oc1NCc1ccco1`, 1.78 µM (active).
On to `CC(=O)N1CCC[C@@]2(CCN(Cc3ccccc3)C2)C1`, for which the AC50 result was “inactive”.
`Cc1nc2ncnn2c(C)c1CCC(=O)Nc1ccc(S(=O)(=O)N2CCCCCC2)cc1`: the AC50 is 3.16 µM (active).
As for `CC(C)(C)C(=O)Nc1ccnc(-c2cccnc2)n1`, the AC50 is 3.16 µM (active).
In the case of `COc1ccccc1-c1cncnc1-n1ccnc1`, the activity, negative = inhibition is -14.3% [at 2.29 µM].
As to `CCc1nnc(NC(=O)C2Cc3ccccc3CN2S(=O)(=O)c2ccc(C)cc2)s1` (centres undefined), the AC50 was 3.98 µM (active).
Same read-out and setting: with `Cc1cc(F)ccc1S(=O)(=O)Nc1ccccc1C(=O)Nc1ccccc1N1CCOCC1` the figure was 0.447 µM (active); with `C=C[C@@]1(C)CC(=O)[C@@]2(O)[C@@]3(C)[C@@H](O)CCC(C)(C)[C@@H]3[C@H](O)[C@H](OC(C)=O)[C@@]2(C)O1`, “inactive”.
For the compound `O=c1cc(N2CCC(Cc3ccccc3)CC2)[nH]c(=O)n1C1CCCCC1`, the AC50 was 12.6 µM (active).
Still for that read-out and setting: under `O=C(O)CN(CCOCCOCCN(CC(=O)O)CC(=O)O)CC(=O)O` stands “inactive”.
On the same count and under the same terms, with `CN1CCC[C@@H](CC2c3ccccc3Sc3ccccc32)C1` the entry was “inactive”.
The same measure, in the same setting: with `COc1ccc(Oc2ncc3nc(-c4cccs4)c(=O)n(Cc4cccc(OC)c4)c3n2)cc1` the figure was 1 µM (active); with `CN(C)CCN1C(=O)C(O)=C(C(=O)c2cc3ccccc3o2)C1c1ccccn1` (centres undefined), “inactive”.
On to `c1c[nH]c(CN2CCOCC2)n1`, for which the activity, negative = inhibition is -9.4% [at 11.4 µM].
On the same count and under the same terms, with `COc1ccc(CNc2ncncc2-c2cccc(C#N)c2)c(OC)c1` the figure was -28.7% [at 2.29 µM].
Regarding `Cc1ccc(C(=O)N/C(=C\c2ccc(Br)cc2)c2nc(=S)[nH][nH]2)cc1`, the AC50 is 8.91 µM (active).
Still for that read-out and setting: with `NC(=O)c1ccc(N2CCCCC2)c(N2C(=O)C3CC=CCC3C2=O)c1` (centres undefined) the entry was “inactive”.
Same read-out and setting: under `CCc1ccccc1N1C(=O)c2cccc3c(N4CCOCC4)c([N+](=O)[O-])cc(c23)C1=O` stands 15.8 µM (active).
Consider `CC(C)(C)CNCCO`, for which the activity, negative = inhibition was 3.65% [at 11.4 µM].
Consider `NCCNCC1CCNCC1`, for which the activity, negative = inhibition was 9.94% [at 11.4 µM].
Same read-out and setting: under `CCN[C@@H]1C[C@H](C)S(=O)(=O)c2sc(S(N)(=O)=O)cc21` stands -6.9% [at 25.6 µM].
In the case of `O=S(=O)(N/N=C\C=C\c1ccccc1)c1ccc(Br)cc1`, the AC50 was 0.501 µM (active).
Turning to `Clc1ccccc1-c1nc(-c2ccncc2)no1`, the activity, negative = inhibition is -19.4% [at 11.4 µM].
Turning to `Cc1ccc(-n2ccc(=O)c(-c3ccnc(SCc4cccc(Cl)c4)n3)n2)cc1`, the concentration at half-maximal activity (AC50) was 3.16 µM (active).
Still for that read-out and setting: under `C[C@@](Cc1ccc(O)c(O)c1)(NN)C(=O)O` stands “inactive”; under `COC(=O)[C@@H]1C[C@H]1[C@@H](NC(=O)Oc1ccc(F)cc1)c1ccccc1`, 3.98 µM (active); under `O=C(c1ccco1)N1CCC2(CC1)CN(c1cccc(-c3ccccc3)c1)C2`, “inactive”.
Consider `Cc1cc(/C=N\NC(=O)c2cccs2)c(C)n1-c1ccc2ncccc2c1`, for which the concentration at half-maximal activity (AC50) was 3.16 µM (active).
Still for that read-out and setting: under `CCOC(=O)C1=C(c2ccccc2)OC(N)=C(C#N)C1c1ccc(Cl)s1` (centres undefined) stands “inactive”; under `Cc1nn(-c2ccccc2)c(C)c1/C=N/NC(=O)c1cc(-c2ccc(Cl)s2)[nH]n1`, 7.94 µM (active).
In the case of `C[C@@H](c1ccccc1)N1C(=O)[C@H]2[C@H]3[C@H](O)[C@H](O)C/C(=N/OCc4ccccc4)[C@@H]3CC[C@@H]2C1=O`, the activity, negative = inhibition was -23.4% [at 11.4 µM].
As to `COc1ccc(/C=N/NC(=O)C2CCN(c3ncc(C(F)(F)F)cc3Cl)CC2)cc1`, the AC50 result was “inactive”.
On to `COc1c(O)ccc2c1CN1CCc3cc4c(cc3[C@@H]1C2)OCO4`, for which the activity, negative = inhibition was 1.47% [at 11.4 µM].
Consider `O=C(Nc1ccccc1-c1nc2ccccc2[nH]1)c1ccc(S(=O)(=O)N2CCCCC2)cc1`, for which the AC50 was 2 µM (active).
Still for that read-out and setting: with `c1cncc(-c2nccc(NCc3cccs3)n2)c1` the figure was 0.398 µM (active).
For the compound `FC(F)(F)c1ccccc1-c1cncnc1NCCN1CCOCC1`, the activity, negative = inhibition was -5.4% [at 2.29 µM].
